# Test results published in the supplement of paper PMC6555819.
# What was measured:
# Assay in all cases: PBM binding z-score (relative to random genomic background probes); higher = stronger binding; sequences stand for … in GC…GCGATTGACAGCGTAGAATGAAGG
# [1] = system: FXR:RXRa (NR concentration 270 nM, RXRa partner concentration 90 nM)
# Outline: (§1)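 Regression normalization was applied to scanned fluorescence from custom Agilent 4×180K protein-binding microarrays. Before scanning, arrays were incubated 1 h with ligand-free nuclear receptor dimers, and binding was detected with antibodies against each partner (one per run). Binding z-scores use the random background probes as reference.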
# [2] = system: LXRa:RXRa (NR concentration 270 nM, RXRa partner concentration 90 nM)
# Outline: as §1
# [3] = system: LXRa homodimer (NR concentration 270 nM)
# Outline: as §1
# [4] = system: LXRb:RXRa (NR concentration 270 nM, RXRa partner concentration 90 nM)
# Outline: as §1
# [5] = system: LXRb homodimer (NR concentration 270 nM)
# Outline: as §1
# [6] = system: PPARa:RXRa (NR concentration 270 nM, RXRa partner concentration 90 nM)
# Outline: as §1
# [7] = system: PPARg:RXRa (NR concentration 180 nM, RXRa partner concentration 90 nM)
# Outline: as §1
# [8] = system: PPARg:RXRa 270nM:90nM, anti-RXR (NR concentration 270 nM, RXRa partner concentration 90 nM)
# Outline: as §1
# [9] = system: PPARg:RXRa 30nM:10nM, anti-RXR (NR concentration 30 nM, RXRa partner concentration 10 nM)
# Outline: as §1
# [10] = system: PPARg:RXRa 90nM:30nM, anti-RXR (NR concentration 90 nM, RXRa partner concentration 30 nM)
# Outline: as §1
# [11] = system: PPARg:RXRa DBDmut IVT, anti-RXR (DBD mutation: RXRa K156A/R161A, NR concentration 270 nM, RXRa partner concentration 90 nM)
# Outline: as §1
# [12] = system: PPARg:RXRa IVT, anti-PPARg (NR concentration 270 nM, RXRa partner concentration 90 nM)
# Outline: as §1
# [13] = system: PPARg DBDmut:RXRa IVT, anti-PPARg (DBD mutation: PPARg1 K132A/R137A, NR concentration 270 nM, RXRa partner concentration 90 nM)
# Outline: as §1
# [14] = system: PPARg DBDmut IVT, anti-PPARg (DBD mutation: PPARg1 K132A/R137A, NR concentration 270 nM)
# Outline: as §1
# [15] = system: PPARg homodimer (NR concentration 180 nM)
# Outline: as §1
# [16] = system: PXR:RXRa (NR concentration 270 nM, RXRa partner concentration 90 nM)
# Outline: as §1
# [17] = system: PXR homodimer (NR concentration 270 nM)
# Outline: as §1
# [18] = system: RARa:RXR (NR concentration 270 nM, RXRa partner concentration 90 nM)
# Outline: as §1
# [19] = system: RARa homodimer (NR concentration 270 nM)
# Outline: as §1
# [20] = system: RARb:RXRa (NR concentration 270 nM, RXRa partner concentration 90 nM)
# Outline: as §1
Sequence,PBM binding z-score [1],PBM binding z-score [2],PBM binding z-score [3],PBM binding z-score [4],PBM binding z-score [5],PBM binding z-score [6],PBM binding z-score [7],PBM binding z-score [8],PBM binding z-score [9],PBM binding z-score [10],PBM binding z-score [11],PBM binding z-score [12],PBM binding z-score [13],PBM binding z-score [14],PBM binding z-score [15],PBM binding z-score [16],PBM binding z-score [17],PBM binding z-score [18],PBM binding z-score [19],PBM binding z-score [20]
CCTCGGAGGACAGAAGGTCAGAGTTGTCCGCTTT,1.19,1.59,0.486,1.21,-0.813,1.88,0.0255,0.907,-0.816,0.173,0.283,0.171,-1.27,-1.42,0.997,1.77,-0.24,2,0.0194,3.16
AGAACGAGGGCAATGAGTTGGTAGCACGGGTGGC,0.301,0.0909,-0.759,-0.443,-0.642,1.18,0.956,0.772,-0.238,0.196,3.11,2.58,0.246,-0.0657,-0.218,0.943,1.44,0.0918,-0.865,1.96
TCTTGTAGATCAACCGGAGGTTAAGAAAGATCGA,0.397,1.58,1.09,1.17,-0.00394,1.26,-0.257,1.55,2.69,2.15,1.73,0.867,0.463,0.343,-0.156,0.984,0.000543,1.25,-0.186,0.743
TCGAGTAGGTTAGGGGCACTCAGAATGGCGTCGA,0.134,-0.0493,-0.34,0.556,-0.72,0.994,0.844,1.91,0.959,1.64,1.87,1.32,-0.303,-1.43,0.271,0.155,-0.021,0.491,-0.62,0.927
GCGACTGGGGCATCAGCTGGTTACCATAACTTAA,-0.422,-0.589,-0.452,0.296,-0.935,0.397,0.563,0.562,-0.565,0.127,3.64,3.01,-1.02,-0.691,-0.402,-0.444,-1.17,-0.536,-1.25,0.475
TATACAGGGTCAAAGGCCATAGTACGAATGTCGA,7.3,6.15,2.85,5.09,2.38,6.27,9.09,7.76,6.42,8.54,2.29,5.22,3.81,1.65,2.99,4.83,0.657,6.64,1.1,4.56
CAAACTAGGTCACCGGAATGTCAAAGTCCGCATG,4.57,3.52,0.679,2.64,0.303,5.44,8.97,7.22,5.76,7.24,8.65,9.1,5.11,2.79,2.69,2.31,-0.000286,3.53,0.651,4.37
TAGCCCAGGTCATTGGGCCAGTATAGTACGCATC,4.84,3.77,0.677,2.25,-0.127,4.22,3.72,3.93,0.844,2.6,1.36,3.68,-0.318,-0.214,1.51,2.71,0.0159,3.06,-0.165,3.71
GGAACGAGGGCATTCGAATTGATAGCATGGCGAT,0.807,0.373,-0.335,0.239,-0.211,1.31,1.15,1.14,0.413,0.651,3.02,2.16,-0.249,-0.176,-0.045,0.719,0.241,0.841,-0.483,1.9
ATCGAAAGGTCGACGTGAGTATAGAGAAAGGGAA,3.97,3.07,-0.0365,2.39,0.422,4.06,2.45,2.9,1.04,2.13,-0.328,1.19,1.19,0.607,0.972,2.21,0.153,2.94,-0.0772,3.82
ATCGAAAGGTTGAGGTGAGTATAGAGAAAGGGAA,0.898,0.95,-0.00942,0.744,0.158,1.86,0.625,0.616,0.531,0.337,-0.0233,1.04,1.15,1.07,0.793,0.751,0.241,1.37,0.673,1.79
TCGATTAGTTGATTAGGGCAACCGAAACAGCGGA,-1.31,-0.186,-0.313,0.118,-0.308,0.322,0.147,1.25,2.88,2.19,1.68,1.02,-0.465,0.363,0.609,0.11,-0.141,0.208,0.0713,0.744
AATACAGGGTTATCGTAGGCCAGAGTACGCACAG,1.75,5.85,0.204,2.68,0.3,2.55,1.75,1.35,0.668,0.954,0.539,1.12,0.626,0.739,0.97,1.59,-0.0696,1.79,0.276,1.3
